We go through 40 sequences from the supplement of paper PMC6555819.

This experiment concerns VDR:RXRa (NR concentration 270 nM, RXRa partner concentration 90 nM). Briefly: PBM binding z-score (relative to random genomic background probes); higher = stronger binding; sequences stand for … in GC…GCGATTGACAGCGTAGAATGAAGG
The method, then: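 Protein-binding microarray (Agilent 4x180K custom design, double-stranded 60-nt probes: 5' GC cap, 34-nt variable region, 24-nt constant primer region; full probe sequence given). Purified or IVT nuclear receptor:RXRα heterodimers (3:1 NR:RXRα, mostly 270:90 nM) or homodimers were incubated for 1 h in PBS with 2% milk and no ligand, then detected with Alexa488 antibodies. Fluorescence from o1-orientation probes (~5 replicates averaged) was converted to z-scores against 500 random hg19 background probes. Variable regions are seed direct-repeat (DR0–DR5) sites, all their single-nucleotide variants and half-site ablations.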
The sequence CCGAGTAGGTTATGGGGCATACAGGCAACGGTGA showed a PBM binding z-score of 0.117.
In turn, ACTTACGGGACAACGAGGTTATAGCACGCGTATA yielded a PBM binding z-score of 2.29.
For GATACAGGGTCAGCTAGAAGCCAGAGTATGGAAA, the PBM binding z-score was found to be 2.11.
As for CTCGAATGGTCGGTTGAGGTGAGTATACGGATAA, the PBM binding z-score was -0.211.
GCTTACGGGTCAAAGGTTATTGCATGAATAGAAT came in with a PBM binding z-score of 5.54.
For TCTTGTAGATGAATAGAGGTTAAGAAAGTGCGCT the value was 1.94.
On to ATCTCTAGGTAACCAAGTTCAATGAATGCCGAAC, for which the PBM binding z-score stood at 4.66.
Sequence CCTTACGGGTCACTCCAGGTGATAGCATCGGAGT returned a PBM binding z-score of 3.34.
CCTATTGGGCCATCAGGTCATTGATATCAACGTT had a PBM binding z-score of 2.12.
Regarding ATATGTAGGTTAGCTGGGGTCAATCAGACTAGGC, the PBM binding z-score stood at 5.46.
For GCTTGTAGATCAAGGTGAAGAAAGACTAAGCTAA, the PBM binding z-score was -0.394.
In the case of ATCTCTAGGTCAGACTCAGTTCAGTGAAGAACGC, the PBM binding z-score stood at 3.36.
With ATCTCTAGGTAAAAGTTCAGAGAATCCCGAGGAT, the PBM binding z-score amounted to 1.43.
For AGAAGGAGGTTATACGTAGATCAGGGAAGAAAGT the value was 0.711; for ATATGTAGGTTAGCTGGGGTCATTCAGACTAGGC, 6.27; for TCTATTCGTTGATTAGGGCAACCGAAACAGCGGA, 0.441.
CCGACTGGGCCAAAGGTCATTGATTCCAATGCTC had a PBM binding z-score of 4.58.
Turning to CCTATTTGGTCAAGGTCACACACGCTATAGGTAC, the PBM binding z-score stood at 4.18.
For GCAACGAGGGCAAAGTTGATAGCATCTGTCGACG the value was 1.26.
Consider ACAGACAGGTGAGTGAAGGCAACTCAGCTGGACG, for which the PBM binding z-score is -0.535.
On to ATATGTACGTTACATCCGGGTCATTCAGGCTATG, for which the PBM binding z-score came to 3.54.
AGAATTAGGTTATACGTAGATCAGGGAAGAAAGT came in with a PBM binding z-score of 0.22.
Sequence AGAATGAGGTTACCAAAAATCAGGGAAACGCTTG had a PBM binding z-score of 1.03.
The sequence CGAACTAGGTCAGCACAGGACAGTGAAGGATGAT yielded a PBM binding z-score of 0.981.
Sequence CGAACGAGGGCATGAGTTGAGAGCAAATGCCGAT showed a PBM binding z-score of 1.01.
Next, AGAATGAGGTTAAGAACAGGGAAACAGAATACAT: 1.04.
Sequence CAAACTAGGTCACAGAGGTCAATGTCCGTGCGTA showed a PBM binding z-score of 7.62.
Sequence TCATATAGGTAAACAGGTGACAGTCCGTAAGTTA returned a PBM binding z-score of 0.94.
ACTAGCAAGCCAAGGGTCACTCAAGATTAGTCCG gave a PBM binding z-score of 2.68.
TCCTATAGGTAAAGGTGAAAGTCGAACGATATGA came in with a PBM binding z-score of 0.86.
In turn, CCTAGCTGGCCAATCTGGGTCACTCAAGGCTTGA showed a PBM binding z-score of 0.147.
Sequence CAAACTAGGTCAAGGTCAAACTCGGTTTGTGCCA displayed a PBM binding z-score of 5.49.
As to CCTATTAGTTGAGCATAAGGGCAACCGAAGCTCG, the PBM binding z-score amounted to 0.408.
In turn, TAGCGTAGGTCATGGGCCAGTATACCACGCGAAC came in with a PBM binding z-score of 2.24.
CCGACTGGGGCAGAAAGGTTACCTTACCATCCGG came in with a PBM binding z-score of 0.875.
On to CCTTACGGGTTACTGACAGGTTATAGCATTTGGA, for which the PBM binding z-score was determined as 0.637.
As for GCTAGCAGGCCAGTTGGGTCACTCAATGACGGGC, the PBM binding z-score is -0.00125.
Regarding ACTCGGAGGACAAAGGTCAGAGATACGCCAGTGA, the PBM binding z-score was found to be 3.38.
For GCGACGGGGGCAAAGCAGGTTACCATAAGGTTGG, the PBM binding z-score came to 3.84.
TCTAGTTGGTCAAAGGTCATACACTCGAAATGCG came in with a PBM binding z-score of 5.38.
